Compound activity deposited in PubChem by National Center for Advancing Translational Sciences (NCATS).
TGFb inhibitor – qHTS for Inhibitors of TGF-b | AID 588855, 2011 | Potency, µM (titrated, usually from 46.1 µM), inactives show top-dose activity, negative = inhibition, hits mostly inhibitors | HepG2 CAGA-GFP TGF-b/SMAD3 reporter, GFP fluorescence, 18 h; TGF-beta stimulated, 500 pg/mL final | 1.2% of 410,000 active; further: on the % scale 0 is the no-effect control and ±100 the full control effect; nearly all actives have a fitted effect of over 65% in size
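HEPG2 CAGA-GFP reporter cells (1000/well, DMEM with 1% FBS) received compounds, then recombinant TGF-beta at 500 pg/mL final for 18 hours at 37 degrees C. Per-cell GFP summed per well was normalised to unstimulated and stimulated DMSO controls before curve fitting.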
HepG2 viability – qHTS for Inhibitors of TGF-b: Cytotox Counterscreen. Potency, µM (highest dose often 46.1 µM), for the others: at the highest dose activity change, negative = cytotoxicity, hits mostly cytotoxic. AID 588856, 2011. HepG2 CAGA-GFP viability, ATP luminescence, 18 h. 0.76% of 410,000 active
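CellTiter-Glo luminescence gave cytotoxicity after 18 hours at 37 degrees C. The cells were HepG2 CAGA-GFP in 1% FBS DMEM, stimulated with 500 pg/mL TGF-beta after compound addition. %Activity was normalised to no-cell wells (complete cell-killing) and DMSO (no toxicity), and curves were fitted and classified.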
DT40 TDP1 CPT – qHTS for Inhibitors of human tyrosyl-DNA phosphodiesterase 1 (TDP1): qHTS in cells in presence of CPT | AID 686979, 2013 | chicken DT40 Tdp1-/-;hTDP1 cells + 20 nM CPT, ATP luminescence, 48 h | Potency, µM (top dose mostly 46.2 µM), without a hit: top-dose activity change, negative = growth inhibition, usual class: inhibitors | 12% of 420,000 active; further: on the % scale 0 is the no-effect control and ±100 the full control effect; nearly all actives have a fitted effect of over 55% in size
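Cell growth measured by CellTiter-Glo luminescence after a minimum 48 h, 37 C compound exposure with 20 nM CPT in Tdp1-knockout DT40 cells stably expressing hTDP1, seeded 400/well; qHTS titration format.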
HT1080 IDH1KD tx – qHTS for induction of synthetic lethality in tumor cells producing 2HG: qHTS for the HT-1080-IDH1KD cell line; Potency, µM (highest dose often 46.1 µM), inactives show at the highest dose activity, negative = toxicity, most hits filed as cytotoxic; AID 686971, 2013; 2% of 360,000 active; HT-1080 IDH1 knockdown viability, ATP luminescence, 48 h;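 further: 0% = DMSO wells and -100% = cell-free medium wells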
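In this qHTS, HT-1080 cells depleted of IDH1 are exposed for 48 h at 37 °C to compound titrations. Toxicity is scored from CellTiter-Glo luminescence, with DMSO as full viability and medium alone as none.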
DT40 TDP1 no CPT – qHTS for Inhibitors of human tyrosyl-DNA phosphodiesterase 1 (TDP1): qHTS in cells in absence of CPT; DT40 Tdp1-/- hTDP1 cells, no CPT, ATP luminescence, 48 h; Potency, µM (doses to about 46.2 µM), for the others: at the highest dose activity change, negative = growth inhibition, hits mostly inhibitors; 15% of 420,000 active; further: on the % scale 0 is the no-effect control and ±100 the full control effect; nearly all actives have a fitted effect of over 55% in size
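Stably hTDP1-transfected Tdp1-null chicken DT40 cells were treated with library compounds minus camptothecin and grown for at least 48 hr at 37 °C, after which cellular ATP was quantified by luminescence.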
HT1080-NT tox – qHTS for induction of synthetic lethality in tumor cells producing 2HG: qHTS for the HT-1080-NT fibrosarcoma cell line; HT-1080-NT fibrosarcoma viability, CellTiter-Glo ATP luminescence, 48 h; Potency, µM (top dose mostly 46.1 µM), without a hit: at the highest dose activity, negative = less viability, hits mostly cytotoxic; 1.6% of 360,000 active; AID 686970, 2013;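 further: NT is the 2HG producing partner of a matched IDH1 knockdown line; 0% = DMSO-treated cells and -100% = media-only wells without cells; nearly all actives have a fitted effect of over 55% in size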
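HT-1080-NT; 750 cells/well; 5% FBS RPMI; 48 h compound, 37 degrees C; CellTiter-Glo luminescence; curve fitting and curve-class assignment.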
* = called active by the depositor; ? = inconclusive; . = not tested or not shown; [ ] = another dose, or the depositor's remark. This is a sample that favours compounds with a hit; in the whole collection about 17% have one here. The call rests on the fitted dose curve; in most records, active means well fitted curve in the direction sought with a large enough effect; inconclusive means small, poorly fitted or top-dose-only effect, or another doubt; inactive means no such curve, though single readings can be large; an effect the other way counts as inactive or inconclusive. Potency means the concentration at half of the fitted maximal effect.

SMILES | TGFb inhibitor | HepG2 viability | DT40 TDP1 CPT | HT1080 IDH1KD tx | DT40 TDP1 no CPT | HT1080-NT tox
Cc1ccc(NC(=O)COc2ccccc2)c(NC(=O)c2ccccc2C)c1 | 2.6% | 11.3% | ? | -6.3% | 20.6µM* | -9.4%
CCn1c(=O)n(CC)c2cc(N3CCCC3)c(NC(=O)c3cccc(Cl)c3)cc21 | -2.9% | -15.5% | 14.6µM* | ? | 9.2µM* | -21.1%
CC1(C(=O)NCc2cccc(C(F)(F)F)c2)CCN1Cc1ccc2ccccc2c1 (stereo not drawn) | ? | -67.1% | ? | ? | ? | ?
Cc1ccccc1-n1c(SCC(=O)NCc2cccs2)nc2ccccc2c1=O | -1.4% | -16.4% | ? | -1.7% | ? | 1.2%
CN(C)c1ccc(/C=C/c2cc3ccccc3c[n+]2C)cc1 | 10µM* | -27.4% | 0.0891µM* | . | 0.1µM* | .
CC(=O)NC(=C(Cl)Cl)S(=O)(=O)c1ccccc1 | -4.1% | -19.3% | 11.6µM* | -6.1% | 8.2µM* | -5.9%
CC(C)n1[nH]c2ccccc2c1=O | -12.4% | 1.4% | -25.9% | 18.4% | 4.9% | 14.3%
CCN(CC)S(=O)(=O)c1ccc(NC(=O)c2ccc(OCC3CCCO3)cc2)cc1 (stereo not drawn) | ? | -44.0% | 23.1µM* | ? | 14.6µM* | -18.2%
O=C(Nc1c2c(nn1-c1ccc(Cl)cc1)CS(=O)(=O)C2)c1cccc(Cl)c1 | ? | -31.9% | 16.4µM* | . | 20.6µM* | .
O=Cc1cccc(Oc2ncccn2)c1 | -15.7% | 0.2% | 0.7% | 4.2% | 1.3% | 7.9%
Cc1ccccc1CNC(=O)CCC(=O)N1CC2CCCN2c2ccccc21 (stereo not drawn) | ? | -20.7% | 18.4µM* | . | 23.1µM* | .
CC(C)(C)c1ccc(S(=O)(=O)N2CCC(O)(c3ccc(Cl)cc3)CC2)cc1 | 12.6µM* | -43.9% | ? | -22.0% | 18.4µM* | ?
COc1ccc(C2Nc3ccccc3C(=O)N2c2ccccc2)cc1COc1ccc(NC(C)=O)cc1 (stereo not drawn) | 4.8% | -32.5% | ? | . | ? | .
CCn1c(=O)c(C(=O)NC(C)c2ccccc2)c(O)c2ccccc21 (stereo not drawn) | 11.3% | 2.1% | ? | 5.8% | ? | -0.3%
COc1ccc(NC(=O)c2cc(C)nc3c2c(C)nn3-c2cccc(Cl)c2C)c(OC)c1 | -18.3% | -19.9% | -16.4% | . | -25.1% | .
COc1ccccc1/C=C(/C#N)C(=O)O | 16.3% | -0.2% | 4.4% | ? | -21.3% | -28.1%
CCOc1ccc(S(=O)(=O)NCCc2csc3nc(-c4ccc(F)cc4)nn23)cc1 | ? | -29.3% | 11.6µM* | . | 6.51µM* | .
CN(C)c1ccc(/C=C/c2cccc[n+]2[O-])cc1 | 13.7% | 13.5% | 1.7% | 8.0% | 4.5% | 18.5%
CN(C)C(=O)c1cccc(-c2cccc(-c3nc(C(=O)NCc4ccccc4)cc4c3[C@@H](CCO)N(S(=O)C(C)(C)C)C4)c2)c1 (stereo partly drawn) | 6.1% | -2.6% | 18.4µM* | ? | 14.6µM* | ?
O=C(Nc1nnc(C2CC2)s1)C1Cc2ccccc2CN1S(=O)(=O)c1cccs1 (stereo not drawn) | ? | -26.4% | 20.6µM* | -7.8% | 16.4µM* | -8.3%
O=C(NNC1=Nc2ccccc2SC1)c1ccc(F)cc1 | -25.7% | -24.9% | ? | ? | 23.1µM* | -29.3%
O=C(Cc1ccccc1)NC(NC(=O)Cc1ccccc1)c1cccc([N+](=O)[O-])c1 | 12.2% | 12.7% | ? | ? | 18.4µM* | ?
N#CC(c1ccc(Cl)cc1)c1c(Cl)cc(-n2ncc(=O)[nH]c2=O)cc1Cl (stereo not drawn) | . | . | 1.5% | . | 0.0% | .
COc1ccc(C(C)=O)cc1CSc1nnc(C)s1 | -18.6% | 0.5% | -16.6% | 4.2% | -8.4% | 6.3%
CCOc1ccc(S(=O)(=O)/N=C(\N)c2ccccc2)cc1 | 3.0% | 17.4% | 23.1µM* | -2.2% | 11.6µM* | -23.0%
SMILES | TGFb inhibitor | HepG2 viability | DT40 TDP1 CPT | HT1080 IDH1KD tx | DT40 TDP1 no CPT | HT1080-NT tox
Cn1c(O)c(N=NC(=O)CNC(=O)c2ccco2)c2ccccc21 | -30.2% | -1.0% | -9.6% | -3.5% | -20.1% | -2.7%
O=C(NCc1ccccc1Cl)c1ccc2sc([C@H]3C[C@H](O)[C@@H](CO)O3)nc2c1 | 0.2% | -23.7% | ? | 5.4% | ? | -1.7%
COC(=O)c1ccccc1NC(=O)NCCc1ccc(OC)c(OC)c1 | -3.2% | 3.2% | -10.1% | -0.8% | ? | 14.1%
O=C(CC(NC(=O)c1ccccc1)c1ccccc1)OCc1nc(-c2cccc(Cl)c2)no1 (stereo not drawn) | 15.2% | 17.1% | 5.1% | . | -15.8% | .
COCCNC(=O)CN(c1cc(C(F)(F)F)ccc1Cl)S(C)(=O)=O | -7.0% | 4.2% | -7.1% | 21.6% | -0.8% | 3.7%
N#Cc1cccc(NC(=O)N2CC[C@@]3(CCCN(S(=O)(=O)c4ccccc4)C3)C2)c1 | . | . | ? | . | 20.6µM* | .
FC(F)(F)c1nnc2c(Sc3ccccn3)nc3ccccc3n12 | ? | -22.5% | 5.17µM* | ? | 4.61µM* | ?
CCc1nc(CN(C)C(=O)C2CCC(=O)N(CCc3cccc(F)c3)C2)no1 (stereo not drawn) | -11.3% | 0.0% | 2.4% | 8.0% | 3.3% | 3.6%
CCCCCCCCCCCCCCCCCCCCCCO | . | . | 5.8% | . | 0.9% | .
Cc1cccc(CNc2ccnc(-c3ccc(N(C)C)cc3)n2)c1 | . | . | -106.8% | . | 11.6µM* | .
COc1cc2c(=O)n(Cc3ccccc3Cl)c(=O)n(CC(=O)Nc3ccc(C)c(C)c3)c2cc1OC | 0.0% | 1.0% | 1.84µM* | . | 7.31µM* | .
COc1cc(C2C(C#N)=C(N)Oc3cc(N)ccc32)cc(OC)c1OC (stereo not drawn) | -17.7% | -2.0% | 0.92µM* | 0.581µM* | 0.651µM* | ?
